{"source": "paper PMC12136788", "binders": {"B1": {"name": "ENSG00000107021:stop:overlap|stop_codon|ENSG00000107021|stop_codon|NA|stop_codon (ssRNA)", "RNA": "GGGAGUUCUACAGUCCGACGAUCACCCCAUCACAGAUGUCUGCCAGAUCCUGCAGAAAGCCAAGGAGCUCCAAGACUCAAAGUAGCCCGGCGGCAAGAGGCCCAUGUUCCGGAGAGAAGCCUCCCGACCCUGUGCCCUGGCUCCAACAGAGGAUUGAGCAUCA"}, "B2": {"name": "ENSG00000136451:be:win_2701|3pUTR|ENSG00000136451|bound_else_gene|NA|bound_elsewhere_windowed (ssRNA)", "RNA": "GGGAGUUCUACAGUCCGACGAUCUGUAAAUAUGGACAUCACUUUUUUUUUCUUUGAGAAAACACUUGUAUCAGCUUUGUGGUGUUUUCAGGGAGACAGCUGUCUGCAUUCCCUGUAGAAACCCAGCAAUGAUUAUGCACGUUGCAACAGAGGAUUGAGCAUCA"}, "B3": {"name": "chr8:73046310:73046411:+|3pUTR|ENSG00000147601|msi1|total|mutant (ssRNA)", "RNA": "GGGAGUUCUACAGUCCGACGAUCUUGUAUUCUUUAAGAACCUUAUUUUGAUAAAAUGUAAAUUUGUUGAACCCUGCCACAUUCCGUAUCCCCACCCCCAAAUCCUGUUCCAAUGAAAAAAUUAAAACCUGAUACGAAAAAAAACAACAGAGGAUUGAGCAUCA"}, "B4": {"name": "chr4:70820284:70820384:-|3pUTR|ENSG00000132463|msi1_unk|FALSE|overlapping (ssRNA)", "RNA": "GGGAGUUCUACAGUCCGACGAUCUGAACUGGUAUGGUUUGGCAGAAUAGUUUUAAAUUUUGCUGUAUUUGAUUACUUAGAGAUAGGAAUUUUUAAAAAUCAAAACAAAAAAUACCACAGCUUAGUGUAAAUGACAAUUUGGCGCAACAGAGGAUUGAGCAUCA"}, "B5": {"name": "chr8:25429562:25429664:-|3pUTR|ENSG00000104756|unk|total|mutant (ssRNA)", "RNA": "GGGAGUUCUACAGUCCGACGAUCAGAAAAGCACUCAUUUAACCGAUGCCGGGAAACCCGAUAUUGCUGCCUUUUGAAUGGGGCCGGGGGGUUUACCUGGUUUUAUGACCAGGCACCGUAUCUAUUAUAUUUGCUUUUAAACCGCAACAGAGGAUUGAGCAUCA"}, "B6": {"name": "ENSG00000152661:stop:overlap|stop_codon|ENSG00000152661|stop_codon|NA|stop_codon (ssRNA)", "RNA": "GGGAGUUCUACAGUCCGACGAUCCUUCAAGCAGAGCCAGCAGUCGUGCCAGCAGCAGACCUCGGCCUGAUGACCUGGAGAUCUAGAUACAGGCUUGAAAGCAUCAAGAUUCCACUCAAUUGUGGAGAAGAAAAAAGGUGCUGUCAACAGAGGAUUGAGCAUCA"}, "B7": {"name": "chr5:116443554:116446612:-|three_prime_utr|ENSG00000092421|control|control|control (ssRNA)", "RNA": "GGGAGUUCUACAGUCCGACGAUCCCGCCAGUGUUACAGCUUUCUGUUGCAGCAGAUAAAUGCCAUGUUGGGCAACUAUGUCAUAGAUUUCUGCUCCUCCUCUCUUUUAAUGAAAUAACGUGACCGUUAACGCAAGUAACUCUUCAACAGAGGAUUGAGCAUCA"}, "B8": {"name": "chr5:159157431:159157536:-|3pUTR|ENSG00000145860|unk|FALSE|bound_elsewhere (ssRNA)", "RNA": "GGGAGUUCUACAGUCCGACGAUCCAAAAAGUGUUUUUCAGACCUCGGUAUUCCUAAUGUGGGAUGUGACUUUAUUUUAUUUUUAGUAGCAAAUUUGGAUGUAGACUGACAGACAUAGCUGAAUGUCUUAAUAAAUUUAAAUUUCAACAGAGGAUUGAGCAUCA"}, "B9": {"name": "chr5:159157431:159157536:-|3pUTR|ENSG00000145860|unk|total|mutant (ssRNA)", "RNA": "B8 RNA with U83C, A84C, U86C, A87C, U101C, A102C, U115C, A116C"}, "B10": {"name": "chr12:50748518:50748596:+|3pUTR|ENSG00000066084|msi1_unk|FALSE|overlapping (ssRNA)", "RNA": "GGGAGUUCUACAGUCCGACGAUCUCAAAUUCAAACUACAGUACUGUGUAAUUAUGUAUAAAGUUUUUUUAUUUAUUUGAAGUUAGACUAGAUAUACGUUUUUAAAUUUAACAUCUGGCUGGACAGUGUUCUAUUAACUCAUUGCAACAGAGGAUUGAGCAUCA"}, "B11": {"name": "chr20:59325757:59325866:+|3pUTR|ENSG00000124205|unk|total|mutant (ssRNA)", "RNA": "GGGAGUUCUACAGUCCGACGAUCUUAUGUGGAUCUGUUCAAAGCCGUCACUGUAUAUACGUACCGAGAGGCCGACCGGCCGGCCGAUUUUAAAUUGCAUUCUGAAUACAAACUCAUACUCCUCCGAGCUUGAAUUACAUUUUUCAACAGAGGAUUGAGCAUCA"}, "B12": {"name": "ENSG00000124766:be:win_3651|3pUTR|ENSG00000124766|bound_else_gene|NA|bound_elsewhere_windowed (ssRNA)", "RNA": "GGGAGUUCUACAGUCCGACGAUCUCGCUAAAUAUAAUUGUUUUAGUCUUAUGGCAUGAUGAUAGCAUAUGUGUUCAGGUUUAUAGCUGUUGUGUUUAAAAAUUGAAAAAAGUGGAAAACAUCUUUGUACAUUUAAGUCUGUAUCAACAGAGGAUUGAGCAUCA"}, "B13": {"name": "chr4:42087128:42087229:+|3pUTR|ENSG00000014824|msi1|FALSE|unique (ssRNA)", "RNA": "GGGAGUUCUACAGUCCGACGAUCAUUUUGUAUAAUAUAGUUCAUACUGUGUCUGUGAGUUUCUUCAGUUACAAAUGGGCAUUUAGUAUAGUUAUAUUGACUAUAACAUGUAAGUAAAUAGCUUUCUACUGACCCUAAGUUAUCCAACAGAGGAUUGAGCAUCA"}, "B14": {"name": "chr18:9400975:9401076:+|3pUTR|ENSG00000128791|msi1|total|mutant (ssRNA)", "RNA": "GGGAGUUCUACAGUCCGACGAUCUAUAAAAACCGAUAAUGCUCUUGGACACAUUUUGUAUUAUUCAUGAUCUGAACCGCCGUCCGUUAAAAGAUCAUUUGUAAUAUUAUGAUCAACUGUUAUAAAUUAAGGUCUUAAUACCUUCAACAGAGGAUUGAGCAUCA"}, "B15": {"name": "chr20:59325757:59325866:+|3pUTR|ENSG00000124205|unk|FALSE|unique (ssRNA)", "RNA": "GGGAGUUCUACAGUCCGACGAUCUUAUGUGGAUCUGUUCAAAGUAGUCACUGUAUAUACGUAUAGAGAGGUAGAUAGGUAGGUAGAUUUUAAAUUGCAUUCUGAAUACAAACUCAUACUCCUUAGAGCUUGAAUUACAUUUUUCAACAGAGGAUUGAGCAUCA"}, "B16": {"name": "chr8:140515610:140515764:+|3pUTR|ENSG00000104472|unk|FALSE|unique (ssRNA)", "RNA": "GGGAGUUCUACAGUCCGACGAUCUUUUGGAAUCAGUUCUUAUAAACAGCUCGAUUCAGUUUUAGCUAAAUUUAUAGUUUAGGUAGUAUGUUACAUUUGAAUUUUUGUCUUAAGAAAAGUUGACUGUUCAGAUAUUUUUCUACUCAACAGAGGAUUGAGCAUCA"}, "B17": {"name": "chr8:140515610:140515764:+|3pUTR|ENSG00000104472|unk|total|mutant (ssRNA)", "RNA": "B16 RNA with U62C, A63C, U74C, A75C, U79C, A80C, U83C, A84C"}, "B18": {"name": "chr9:74692981:74693082:+|3pUTR|ENSG00000198963|unk|FALSE|unique (ssRNA)", "RNA": "GGGAGUUCUACAGUCCGACGAUCUUUUAUAUUACUUUAGAAUGUAAUAGGUUUUUGUCCUUAUUUUAUGUCCUGUAAAUUAUUAGUUCAAUACUGUUAGCAUUCCCGGAUAAUGCACACAUGAUUUCUGAAUGUUUUCUGUAACAACAGAGGAUUGAGCAUCA"}, "B19": {"name": "chr18:9400975:9401076:+|3pUTR|ENSG00000128791|msi1|FALSE|unique (ssRNA)", "RNA": "B14 RNA with C32U, C33A, C76U, C77A, C79U, C80A, C83U, C84A"}, "B20": {"name": "chr5:14398947:14399058:+|CDS|ENSG00000038382|unk|total|mutant (ssRNA)", "RNA": "GGGAGUUCUACAGUCCGACGAUCCCCAAAAACCUUAAUUCGAAAGGGUCGAGAACGGCAUCUCUUCCUUUUUGAAAUGUCCUCCGUAUUCCGUAAAGAAGUGAAAGAUUCCAGUGGGAGAAGCAAGUACCUUUAUAAAAGCAACAACAGAGGAUUGAGCAUCA"}, "B21": {"name": "chr1:206903316:206905147:-|three_prime_utr|ENSG00000162894|control|control|control (ssRNA)", "RNA": "GGGAGUUCUACAGUCCGACGAUCUCUGUGCCCUGAGCAUGGCUCUGCCCCCAGGUCGUCUUGCACACCUUGGCAGCCCCCUGUAGUUGACAGGUAAGCUGUAGGCAUGUAGAGCAAUUGUCCCAAUGCCACUUGCUUCCUUUCCAACAGAGGAUUGAGCAUCA"}, "B22": {"name": "chr3:31657911:31664018:-|three_prime_utr|ENSG00000144645|control|control|control (ssRNA)", "RNA": "GGGAGUUCUACAGUCCGACGAUCGGGUUUUUCUUGCUGAGCCCCCAAGACUGGAUAAAUACCAGGCAGGGGAAGGGAUGGACUAGGGCAGCUCGGUUCUGACUCCAGCUUUGGACAAGGCUUCAGGACAGGUUUUCUGCCACACAACAGAGGAUUGAGCAUCA"}}, "note": "Residue numbers refer to the chain shown, from its start. In all, about 5,800 sequences were measured (“enrichment r”: median about 0.54, highest 2% from about 16 on). What follows is part of a selection rich in the highest values, with near analogues and random picks from the rest.", "data": [{"target": "MSI1 full-length (mouse, UniProt Q61474 1-362)", "sequence (Q61474 whole entry)": "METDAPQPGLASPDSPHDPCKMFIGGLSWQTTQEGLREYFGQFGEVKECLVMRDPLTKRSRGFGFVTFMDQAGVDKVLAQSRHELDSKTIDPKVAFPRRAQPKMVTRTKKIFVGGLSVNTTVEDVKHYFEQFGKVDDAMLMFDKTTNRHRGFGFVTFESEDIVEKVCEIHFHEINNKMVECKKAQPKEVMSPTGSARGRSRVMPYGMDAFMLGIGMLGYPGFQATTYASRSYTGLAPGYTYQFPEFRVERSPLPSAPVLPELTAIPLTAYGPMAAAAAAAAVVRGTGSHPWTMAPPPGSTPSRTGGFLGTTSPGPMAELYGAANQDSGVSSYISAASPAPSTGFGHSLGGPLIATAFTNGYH", "test": "nsRBNS (natural sequence RNA bind-n-seq); RBNS binding buffer (assumed for nsRBNS): 25 mM Tris pH 7.5, 150 mM KCl, 3 mM MgCl2, 0.01% Triton X-100, 500 ug/ml BSA, 20 U/ml SUPERase-In, 4 C; UNK is unkempt and MSI1 is Musashi-1; names of the RNAs are library labels; protein concentration not given here; high values mean tight binding", "units": {"binding signal": "enrichment R"}, "values": [{"binder": "B1", "binding signal": 0.38}, {"binder": "B2", "binding signal": 0.266}, {"binder": "B3", "binding signal": 2.83}, {"binder": "B4", "binding signal": 4.91}, {"binder": "B5", "binding signal": 0.472}, {"binder": "B6", "binding signal": 0.49}, {"binder": "B7", "binding signal": 0.417}, {"binder": "B8", "binding signal": 23.3}, {"binder": "B9", "binding signal": 0.361}, {"binder": "B10", "binding signal": 5.2}, {"binder": "B11", "binding signal": 0.342}, {"binder": "B12", "binding signal": 2.43}, {"binder": "B13", "binding signal": 2.94}, {"binder": "B14", "binding signal": 0.599}, {"binder": "B15", "binding signal": 20.2}, {"binder": "B16", "binding signal": 69.1}, {"binder": "B17", "binding signal": 0.336}, {"binder": "B18", "binding signal": 2.02}, {"binder": "B19", "binding signal": 24}, {"binder": "B20", "binding signal": 0.383}, {"binder": "B21", "binding signal": 0.397}, {"binder": "B22", "binding signal": 0.515}]}]}
